D2 antag – D2 dopamine receptor (human) antagonism; inhibition, % at 10 µM; hit rate 2% among 340,000; AID 485344; HEK293 TREx D2 cells, calcium flux, dopamine EC80; in the data active means inhibition above about 30%; inactive means below that, where a call was filed; further: 0% is about no effect
Target sequence (P14416 whole entry, looked up): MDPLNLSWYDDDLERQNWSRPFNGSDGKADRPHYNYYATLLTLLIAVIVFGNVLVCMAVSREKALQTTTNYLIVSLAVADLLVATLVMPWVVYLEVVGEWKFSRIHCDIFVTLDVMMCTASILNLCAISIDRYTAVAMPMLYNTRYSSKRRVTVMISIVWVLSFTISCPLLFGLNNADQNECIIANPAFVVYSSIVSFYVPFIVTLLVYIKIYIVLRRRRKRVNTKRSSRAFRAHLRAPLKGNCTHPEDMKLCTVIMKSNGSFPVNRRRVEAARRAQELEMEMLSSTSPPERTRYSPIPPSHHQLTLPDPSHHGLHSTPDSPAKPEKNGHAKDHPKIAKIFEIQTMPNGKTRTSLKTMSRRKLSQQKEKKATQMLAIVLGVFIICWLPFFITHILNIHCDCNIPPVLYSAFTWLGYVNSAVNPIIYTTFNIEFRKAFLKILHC
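Overnight-induced (tetracycline, 30 C) HEK293 T-REx cells carrying force-coupled D2 receive a no-wash calcium dye, then compound, then EC80 dopamine at 180 s; signals are read kinetically throughout.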
D2 ag-1 – activates the human D2 dopamine receptor | P14416 | HEK293 T-REx D2 cells, calcium flux agonist mode | activation, % at 2 µM | hit rate 0.53% among 340,000;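 active means activation over 3 SD above normal in the single-dose calcium agonist read, cut at about 30% in these data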; further: 0% is about no effect
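Agonism scored from kinetic calcium signal (1 read/sec, 180 s) following compound pin transfer, after a 10 s baseline. Cells: HEK293 Trex line expressing inducible D2 receptor coupled to calcium, dye-loaded after overnight culture at 30 C.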
D2 PAM-1 – potentiates the human D2 dopamine receptor allosterically; DiscoveRx D2 beta-arrestin cells, luminescence, 90 min; 100% = 57 uM dopamine signal; potentiation, % (no concentration beside the values); hit rate 0.23% among 360,000; AID 624464; in the data active means potentiation above about 50%; inconclusive means mostly about 30% to 49%
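PathHunter D2 cells, attached overnight at 37 deg C, received compound in DMSO plus dopamine at EC20 (50 nM final) for 90 min at 37 deg C. Beta-arrestin recruitment was read as luminescence after 1 h with detection reagent at ambient temperature.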
D2 ag-2 – human D2 receptor agonism in beta-arrestin assay | P14416 | DiscoveRx PathHunter D2 beta-arrestin, luminescence, 90 min; 100% = 57 uM dopamine signal | activation, % (test concentration not listed) | hit rate 0.084% among 360,000; in the data active means activation above about 40%; inconclusive means between about 15% and that limit
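DiscoveRx PathHunter D2 beta-arrestin cells (2,100/well) attached overnight, then compound-stimulated 90 min at 37 C in HBSS/10 mM HEPES/0.1% Tween-20 buffer; beta-galactosidase complementation read by luminescence after 1 h at ambient temperature. Dopamine 57 uM final (EC100) as control.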
D2 PAM-2 – positively modulates the human D2 dopamine receptor allosterically | hit rate 0.34% among 340,000 | potentiation, % at 10 µM | HEK293 T-REx D2, calcium flux, EC20 dopamine potentiation | AID 485347 | P14416;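 active means potentiation over 3 SD above the plate norm, cut at about 30% in these data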; further: 0% is about no effect
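Cells plated with tetracycline inducer and held overnight at 30 C; calcium dye loaded 30–90 min at room temperature; baseline taken, compound added and read 180 s; EC20 dopamine then added and read 180 s.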
Active calls of the source: *; u = inconclusive; x = not tested or not shown. Hits are enriched below; roughly 2.4% of the tested compounds scored in any of these assays.

SMILES	D2 antag	D2 ag-1	D2 PAM-1	D2 ag-2	D2 PAM-2
Cc1ccc(S(=O)(=O)c2c(O)cc(C)c(NS(=O)(=O)c3ccc(Cl)cc3)c2C)cc1	x	-0.2	x	x	x
O=C(O)COc1ccc2occ(C(=O)c3ccccc3)c2c1	37.5*	-2.1	-2.3	-4.6	6.9
COc1cc(C(=O)Nc2c(C(=O)Nc3ccccc3F)oc3ccccc23)cc(OC)c1OC	x	1.2	x	x	0.2
CC1=C(CC(=O)c2ccc(Cl)cc2)C(=O)c2ccccc2C1=O	x	x	55.1*	9.4	x
c1ccc(N2CCN(c3nc4ccccc4n4nnnc34)CC2)cc1	-8.7	0.9	19.0	-0.5	7.9
CCCn1c(N)c(C(=O)CSc2nnc(-c3c[nH]c4ccccc34)n2C2CC2)c(=O)[nH]c1=O	x	x	-6.5	-1.9	x
COc1ccc(Cn2c(CO)cnc2SCc2ccc(C)cc2)cc1	x	0.0	x	x	-2.2
CCOC(=O)C1=C(CC)Nc2ccccc2N=C1NC(=O)Nc1ccccc1OC	50.9*	-0.8	-17.1	-3.7	-26.2
CC(C)c1cc(C(=O)NC(C)c2ccccc2)no1 (stereo unspecified)	x	-0.8	x	x	2.7
CCn1c(CCNS(=O)(=O)c2ccccc2Br)nnc1SC	-21.6	1.2	-5.9	-1.1	-3.1
Cc1ccccc1-c1nc(CN2CCC(C(=O)NC(C)C)CC2)c(C)o1	x	-1.0	x	x	-1.3
N#C/C(=C\c1ccc(O)c([N+](=O)[O-])c1)C(=O)NCc1ccccc1	4.1	-0.5	-22.9	-6.2	4.3
COCC(=O)N1CCN(c2cccc(Cl)c2)CC1	-16.7	-0.2	-2.1	-5.0	6.0
COc1cc(CN(CC2CCCO2)C(=O)c2ccc(F)cc2)cc(OC)c1OC (stereo unspecified)	x	0.4	x	x	-8.3
O=C(COC(=O)/C=C/c1ccc(OC(F)F)cc1)NC(=O)NC1CCCCC1	x	x	-2.9	-0.8	x
CC1CN(C(=O)CCC(=O)NCc2ccc(F)cc2)c2cc(Cl)ccc2O1 (stereo unspecified)	x	0.3	x	x	-22.7
COC(=O)CSc1nnc(-c2ccc(S(=O)(=O)NCc3cccs3)cc2)o1	-0.1	-0.4	-7.7	-1.2	-9.9
CN(C)CCCN1c2ccccc2CCc2ccc(Cl)cc21	89.1*	2.0	-23.3	0.9	-29.5
CCOC(=O)/C(C(=Nc1ccccc1)Nc1ccccc1)=C(\C)O	-7.8	-0.6	-12.1	-1.8	6.7
O=C(c1ccc2c3c(cccc13)CC2)C1CCCN(Cc2ccc(OCCO)cc2)C1 (stereo unspecified)	30.8*	0.3	-4.8	-0.1	-31.9
Cc1cc(OCC(=O)O/N=C(\N)c2ccccc2)ccc1Br	1.5	30.2*	0.4	7.3	-10.7
COC(=O)c1c(NC(=O)Cc2cccs2)sc2c1CCCC2	-2.3	-0.2	3.1	-3.4	3.4
CC1CCC(NC(=O)CCCn2sc3ccccc3c2=O)CC1 (stereo unspecified)	39.0*	-0.6	-14.8	-4.1	-2.2
COc1ccc(NC(=O)CSc2[nH]c(=O)cc(C)c2C#N)cc1OC	34.3*	-0.5	0.2	-1.0	10.7
O=C1CC(c2ccncc2)c2cc3c(cc2N1)OCO3 (stereo unspecified)	37.2*	0.7	5.5	-3.9	5.0
SMILES	D2 antag	D2 ag-1	D2 PAM-1	D2 ag-2	D2 PAM-2
O=C(NNC1CCN(Cc2ccccc2)CC1)c1ccccc1	x	x	-27.5	-1.7	x
COc1ccccc1C1CCN(Cc2ccccc2)CC1	83.2*	32.1*	-39.8	-8.4	-29.3
Cc1ccc(S(=O)(=O)N2CCN=C2SCc2ccc(Cl)c(Cl)c2)cc1	30.2*	0.7	4.2	-1.7	-4.4
CC(O)CNCCOc1ccccc1OCc1ccccc1 (stereo unspecified)	45.4*	-2.7	-9.1	-8.8	-33.9
CN(c1cccc(NS(=O)(=O)c2cccs2)c1)S(C)(=O)=O	16.6	0.1	-3.1	3.0	30.4*
O=C(C1CCN(S(=O)(=O)Cc2ccccc2)CC1)N1CCN(c2ccccc2F)CC1	x	0.1	x	x	1.8
COc1ccc(CCn2c(C3CCCCC3)nc3c(c(=O)c4ccccc4n3C)c2=O)cc1	18.2	9.7	-8.1	-3.7	-7.1
COc1ccccc1NC(=O)c1ccc(NC(=O)c2ccco2)cc1	-13.8	0.3	1.2	-3.2	-20.2
C=CCc1ccccc1OCCNCCCOC	69.1*	0.1	-32.2	-5.8	-22.0
CCN(c1cc(C)cc(C)c1)S(=O)(=O)c1nnc(NC(=O)C2CCCCC2)s1	x	-0.6	x	x	-10.2
Cc1cccc(/C=N\NC(=O)c2ccc(Cl)cc2)c1O	30.2*	-1.4	-14.5	-0.3	-31.4
Cc1ccc(NC(=O)CCC(=O)N2Cc3ccccc3Oc3ncccc32)cc1	x	0.9	x	x	-8.4
Cn1c(=O)c(C(=O)COC(=O)c2cc(C(F)(F)F)nc3ccccc23)c(N)n(Cc2ccccc2)c1=O	5.0	1.1	x	x	-0.8
CCCNC(=O)Cn1cc(S(=O)(=O)N2CCCC2)c(S(=O)(=O)N2CCCC2)c1	37.5*	0.4	-10.8	-6.0	-3.1
O=C(c1cccc(Cl)c1)N1CCN(Cc2ccncc2)CC1	-19.3	0.7	-11.1	-4.4	4.2
CCOc1ccc(-c2c(C(=O)N/N=C/c3ccc(C)cc3)nnn2-c2nonc2N)cc1	-1.9	39.0*	-0.6	4.9	6.1
O=[N+]([O-])c1cc(-c2nc3nc4ccccc4nc3n2CCc2ccccc2)cc([N+](=O)[O-])c1	67.5*	-0.2	10.6	13.5	1.6
CC(=O)NC1CC2CCCC(C1)N2Cc1ccc(C)cc1 (stereo unspecified)	53.8*	0.4	-67.4	-3.6	-25.9
Cc1nonc1NC(=O)CSc1nc(C2CCCCC2)nc2ccccc12	53.5*	-1.2	-14.5	-4.5	2.3
COc1ccc(-c2nc(NC(=O)c3[nH]c(C)c(C(C)=O)c3C)sc2C)cc1	-3.9	1.0	-0.3	1.9	30.8*
COCc1cc(C)n(CC(=O)N2CCCC2)c(=O)c1C#N	30.8*	1.7	-5.2	1.8	-3.9
O=[N+]([O-])c1nn(-c2ccc3c(c2)OCCO3)n(O)c1=Nc1ccc(Cl)cc1	0.6	0.8	51.0*	6.2	-7.5
O=C(NCCCN1CCCC1)c1ccc(CS(=O)(=O)c2ccc(Br)cc2)o1	-2.8	0.1	-9.1	-0.4	12.6
O=C(NC1CC1)C1CCN(S(=O)(=O)c2ccc(Cl)cc2)CC1	32.0*	-0.4	-5.3	0.5	5.7

High-throughput results: PubChem, National Center for Advancing Translational Sciences (NCATS)
